# Reference: PubChem BioAssay (NCATS)
# Where “and” joins values, the source holds several entries; their conditions need not be identical. Identical values can stand only once. Records with an inconclusive call do not appear. Values without a mark were called inactive. Calls of active or inactive are those of the source. The call rests on the fitted dose curve; in most records, active means well fitted curve in the direction sought with a large enough effect; inconclusive means small, poorly fitted or top-dose-only effect, or another doubt; inactive means no such curve, though single readings can be large; an effect the other way counts as inactive or inconclusive.
# What was measured:
# [1] = Primary qHTS for inhibitors of nuclear receptor binding SET domain protein 2 (NSD2) in an isogenic RCH-ACV NSD2 p.E1099K mutant (9B) (AID 1645876)
# [2] = Primary qHTS for inhibitors of nuclear receptor binding SET domain protein 2 (NSD2) in an RCH-ACV wild type WT cells (2C) (AID 1645877)
# Further: nearly all actives have a fitted effect of over 70% in size.
# On the % scale 0 is the no-effect control and ±100 the full control effect; potency means the concentration at half of the fitted maximal effect.
compound,measurement,setting,value
C=C(COC(=O)C(O)C(O)CN)C12OC1C1(C)C(=CC2=O)C(O)C(O)CC1C (centres undefined),Potency,[1],inactive
same,Potency,[2],inactive
CC(C)n1cnc2c(-c3cnc(N)nc3)nc(N3CCOCC3)nc21,Potency,[1],0.159 µM (active)
same,Potency,[2],0.224 µM (active)
C=C1C(=O)OC2/C=C(\CO)CC/C=C(\C=O)C(O)C(OC(=O)C(C)CC)C12 (centres undefined),Potency,[1],5.67 µM (active)
same,Potency,[2],2.01 µM (active)
CC[C@@H](C)[C@@H]1OC2(C=C[C@H]1C)C[C@@H]1C[C@H](C/C=C(\C)[C@H](O[C@H]3C[C@H](OC)[C@H](O[C@H]4C[C@H](OC)[C@H](NC(C)=O)[C@H](C)O4)[C@H](C)O3)[C@H](C)/C=C/C=C3\CO[C@H]4[C@H](O)C(C)=C[C@@H](C(=O)O1)[C@@]34O)O2 (some centres undefined),Potency,[1],8.01 µM (active)
same,Potency,[2],5.05 µM (active)
COC1CC/C=C(\C)C(=O)Nc2cc(O)cc(c2)CC(C)CC(OC)C(O)C(C)/C=C(\C)C1OC(N)=O (centres undefined),Potency,[1],2.52 µM (active)
same,Potency,[2],2.82 µM (active)
CC(=O)C=C=C1C(C)(C)CC(O)CC1(C)O[C@@H]1O[C@H](CO[C@H]2OC[C@](O)(CO)[C@H]2O)[C@@H](O)[C@H](O)[C@H]1O (some centres undefined),Potency,[1],inactive
same,Potency,[2],inactive
C=C1CCC2C(C)(C(=O)O)CCCC2(C)C1CCC1=CCOC1=O (centres undefined),Potency,[1],inactive
same,Potency,[2],inactive
C=C(NC(=O)C(=C)NC(=O)c1csc(C2=NC3c4csc(n4)C4NC(=O)c5csc(n5)C(C(C)(O)C(C)O)NC(=O)C5CSC(=N5)/C(=C/C)NC(=O)C(C(C)O)NC(=O)c5csc(n5)C3(CC2)NC(=O)C(C)NC(=O)C(=C)NC(=O)C(C)NC(=O)C(C(C)CC)NC2C=Cc3c(C(C)O)cc(nc3C2O)C(=O)OC4C)n1)C(N)=O (centres undefined),Potency,[1],2.3 µM (active)
same,Potency,[2],0.916 µM (active)
CC(C)NC(=O)N1CC[C@H](N=C2Nc3cc(F)ccc3N(CC(F)F)c3ccc(Cl)cc32)C1,"activity change, negative = viability loss",[1],-17% [at 9.23 µM]
same,"activity change, negative = cell killing",[2],1.84% [at 9.23 µM]
COC(=O)CC[C@@H](C)C1CCC2C3CCC4C[C@H](OC(C)=O)CCC4(C)C3C[C@H](O)C21C (some centres undefined),Potency,[1],inactive
same,Potency,[2],inactive
CC1(C)CC[C@]23CO[C@@]4(CCC5[C@@]6(C)CC[C@H](O[C@@H]7OC[C@H](O[C@@H]8O[C@H](CO)[C@@H](O)[C@H](O)[C@H]8O[C@@H]8OC[C@@H](O)[C@H](O)[C@H]8O)[C@H](O)[C@H]7O[C@@H]7O[C@H](CO)[C@@H](O)[C@H](O)[C@H]7O)[C@@](C)(CO)C6CC[C@@]5(C)[C@]4(C)C[C@H]2O)[C@@H]3C1 (some centres undefined),Potency,[1],1.54 µM (active)
same,Potency,[2],2.75 µM (active)
O=C(Nc1ccnc(NC(=O)C2CC2)c1)c1c(Cl)cccc1Cl,Potency,[1],2.95 µM (active)
same,Potency,[2],2.95 µM (active)
C/C1=C\[C@@H](C)C[C@@H](C)[C@@H](Cc2cnco2)OC(=O)/C(C)=C/[C@@H](C)C[C@@H](C)[C@@H](Cc2cnco2)OC1=O,Potency,[1],1.78 µM (active)
same,Potency,[2],3.17 µM (active)
CC(C)(C)C1CCN(C(=O)n2ncc(C(O)(c3ccccc3)c3ccccc3)n2)CC1,Potency,[1],20.5 µM (active)
same,Potency,[2],11.5 µM (active)
Cc1ccc(C)c(-c2cc(C(F)(F)F)nn2-c2ccc(S(N)(=O)=O)cc2)c1,Potency,[1],20.5 µM (active)
same,Potency,[2],25.8 µM (active)
COc1ccccc1S(=O)(=O)Nc1ccc2c(c1)CN(C)C(=O)N2,Potency,[1],1.83 µM (active)
same,Potency,[2],1.63 µM (active)
Cc1cc(-c2ncc(-c3cccnc3)cc2/C=C/c2ccccc2)cnc1-c1cccnc1,Potency,[1],inactive
same,Potency,[2],inactive
Cc1nnc(C[C@@H]2C=C(c3ccc(Cl)cc3)c3ccccc3-n3c(C)nnc32)o1,Potency,[1],0.332 µM (active)
same,Potency,[2],0.296 µM (active)
CC(C)(F)CC(NC(c1ccc(-c2ccc(S(C)(=O)=O)cc2)cc1)C(F)(F)F)C(=O)NC1(C#N)CC1 (centres undefined),Potency,[1],inactive
same,Potency,[2],inactive
O=C(NCC1CCN(Cc2cccc(Cl)c2)CC1)[C@@H]1CCCN(c2ncnc3c2nc2n3CCCC2)C1,Potency,[1],inactive
same,Potency,[2],inactive
COc1cc(/C=C/C(=O)NCCn2c(C(F)(F)F)cc3ccccc32)cc(OC)c1OC,Potency,[1],inactive
same,Potency,[2],inactive
CC(NC(=O)Cc1cc(F)cc(F)c1)C(=O)NC1C(=O)N(C)c2ccccc2-c2ccccc21 (centres undefined),Potency,[1],2.58 µM (active)
same,Potency,[2],3.25 µM (active)
CC1CCC/C=C/C(=O)c2c(O)cc(O)cc2CC(=O)O1 (centres undefined),Potency,[1],2.9 µM (active)
same,Potency,[2],2.05 µM (active)
CC(=O)OC1CC(C)(C(=O)O)CC2C3=CC(=O)C4C5(C)CCC(OC6OC(C(=O)O)C(O)C(O)C6OC6OC(C(=O)O)C(O)C(O)C6O)C(C)(C)C5CCC4(C)C3(C)CCC12C (centres undefined),"activity change, negative = viability loss",[1],-3.77% [at 9.23 µM]
same,"activity change, negative = cell killing",[2],-8.59% [at 9.23 µM]
CC(C)C(C)C(O)C1CC23CC(=O)C4(O)C(=C2CCC3C1C)C=CC1(O)CC(O)CCC14C (centres undefined),Potency,[1],inactive
same,Potency,[2],inactive
C=C(C)C(=O)O[C@H]1/C(C=O)=C\CC/C(CO)=C/[C@H]2OC(=O)C(=C)[C@@H]2[C@@H]1OC,Potency,[1],11.3 µM (active)
same,Potency,[2],2.53 µM (active)
COC(=O)C1=COC(O[C@@H]2O[C@H](CO[C@@H]3O[C@H](COC(=O)/C=C\c4ccc(O)cc4)[C@@H](O)[C@H](O)[C@H]3O)[C@@H](O)[C@H](O)[C@H]2O)C2C(CO)=CCC12 (some centres undefined),Potency,[1],inactive
same,Potency,[2],inactive
C=C(C)C(=O)OC1CC(CO)CCC/C(CO)=C/C2OC(=O)C(=C)C21 (centres undefined),Potency,[1],2.53 µM (active)
same,Potency,[2],2.01 µM (active)
C=C1C(=O)O[C@H]2C[C@@H](C)[C@@H]3CCC(=O)[C@@]3(C)C[C@H]12,Potency,[1],3.65 µM (active)
same,Potency,[2],3.65 µM (active)
CO[C@H]1[C@@H](O)[C@H](O[C@H]2CC[C@@]3(C)C(CCC4C3CC[C@]35COC6(COC(=O)C6)C3CCC45O)C2)O[C@@H](C)[C@@H]1OC1OC(CO)C(OC2OC(CO)C(O)C(O)C2O)C(O)C1O (some centres undefined),Potency,[1],3.88 µM (active)
same,Potency,[2],3.88 µM (active)
CC(=O)NC(C(=O)O[C@H]1CCC(C)(C)[C@@H]2CC=C3C(=O)OCC3(O)[C@@]12C)C(C)C (some centres undefined),Potency,[1],8.01 µM (active)
same,Potency,[2],12.7 µM (active)
C=C1C(=O)O[C@H]2C3=C(C)CCC[C@]3(C)C(=O)C[C@@H]12,Potency,[1],1.83 µM (active)
same,Potency,[2],1.29 µM (active)
Cc1nc(NC(=O)N2CCC[C@H]2C(N)=O)sc1-c1ccnc(C(C)(C)C(F)(F)F)c1,Potency,[1],1.63 µM (active) and 2.63 µM (active)
same,Potency,[2],1.63 µM (active) and 2.95 µM (active)
C[C@@H]1CC[C@]2(C(=O)O)CC[C@]3(C)C(=CCC4[C@@]5(C)CC[C@H](O)[C@](C)(C(=O)O)C5CC[C@]43C)C2[C@]1(C)O (some centres undefined),Potency,[1],inactive
same,Potency,[2],inactive
O=C(Nc1nc2cc(C(F)(F)F)cc(NC3CC3)n2n1)c1cccnc1,Potency,[1],2.3 µM (active)
same,Potency,[2],1.83 µM (active)
Cc1nc2ccc(-n3ncc(C(=O)c4cc5ccccc5[nH]4)c3N)cc2[nH]1,Potency,[1],3.25 µM (active) and 2.63 µM (active)
same,Potency,[2],7.28 µM (active) and 4.17 µM (active)
O=c1ccc2ccc(OCCCCN3CCN(c4cccc5sccc45)CC3)cc2[nH]1,Potency,[1],14.5 µM (active)
same,Potency,[2],16.3 µM (active)
C=C1C(=O)O[C@@H]2C[C@H](C)[C@@H]3CC(=O)C(C)=C3C[C@H]12,Potency,[1],4.59 µM (active)
same,Potency,[2],2.58 µM (active)
C/C=C(/C)C(=O)O[C@H]1[C@H](OC(=O)/C(C)=C\C)[C@@]23C(CC1(C)C)[C@]1(CCC4[C@@]5(C)CC[C@H](O[C@@H]6O[C@H](C(=O)O)[C@@H](O)[C@H](O[C@@H]7O[C@H](CO)[C@H](O)[C@H](O)[C@H]7O[C@@H]7O[C@@H](C)[C@H](O)[C@@H](O)[C@H]7O[C@@H]7OC[C@@H](O)[C@H](O)[C@H]7O)[C@H]6O[C@@H]6O[C@H](CO)[C@H](O)[C@H](O)[C@H]6O)C(C)(C)C5CC[C@@]4(C)[C@]1(C)C[C@H]2O)O[C@H]3O (some centres undefined),Potency,[1],1.22 µM (active)
same,Potency,[2],2.18 µM (active)
CC[N+]1(C/C2=C/CCCCCC2)CCC(NC(=O)C2c3cc(Cl)ccc3Oc3ccc(Cl)cc32)CC1 (centres undefined),Potency,[1],23 µM (active)
same,Potency,[2],18.3 µM (active)
C=C1C(=O)O[C@H]2/C=C(/C)[C@@H](OC(C)=O)C/C=C(\C)C[C@@H](OC(=O)/C(=C/C)COC(=O)/C(=C/C)CO)[C@@H]12,Potency,[1],1.78 µM (active)
same,Potency,[2],1.12 µM (active)
CC(=O)O[C@]1(C(C)=O)CC[C@H]2[C@@H]3CCC4=CC(=O)CCC4=C3[C@@H](c3ccc(N(C)C)cc3)C[C@@]21C,Potency,[1],23 µM (active)
same,Potency,[2],23 µM (active)
COc1ccc2c(c1O[C@H]1CCNC1)CCC2,Potency,[1],inactive
same,Potency,[2],inactive
CC(C)(C)[C@H](NC(=O)c1ccc(N)c(Cl)c1)C(=O)N1CCC[C@H]1C(=O)N[C@H](C#N)CC(=O)O,Potency,[1],inactive
same,Potency,[2],inactive
COc1cc(F)c(F)c(Nc2ccc(I)cc2F)c1NS(=O)(=O)C1(CC(O)CO)CC1 (centres undefined),Potency,[1],18.3 µM (active)
same,Potency,[2],25.8 µM (active)
Cc1nc(-c2cn3c(n2)-c2ccc(-c4cnn(C(C)(C)C(N)=O)c4)cc2OCC3)n(C(C)C)n1,Potency,[1],7.3 nM (active) and 18.6 nM (active)
same,Potency,[2],5.8 nM (active) and 33.2 nM (active)
COc1cc(O)c2c(c1)C1OC1C[C@H](O)[C@H](O)C(=O)/C=C\C[C@H](C)OC2=O (some centres undefined),Potency,[1],3.25 µM (active)
same,Potency,[2],2.05 µM (active)
C/C=C(\C)C(=O)OC1C[C@@]2(COC(C)=O)O[C@H]2/C=C\[C@@]2(C)O[C@@H]2[C@H]2OC(=O)C(COC(C)=O)=C12 (some centres undefined),Potency,[1],8.93 µM (active)
same,Potency,[2],5.63 µM (active)
CN1CCN(C(=O)CN[C@@H]2C[C@H]2c2ccc(OCc3ccccc3)cc2)CC1,Potency,[2],20.5 µM (active)
CC(C)C[C@@H](C(=O)N[C@@H](Cc1ccc(OCc2ccccc2)cc1)C(=O)NC(C)(C)C)N(C)Cc1ccc(C(C)(C)C)cc1,Potency,[1],inactive
same,Potency,[2],inactive
